Target: Glucocorticoid receptor (Homo sapiens) (UniProt P04150)
Experiment: GR-GFP Redistribution (AID 450)
Conditions: U2OS GR-GFP nuclear translocation, laser cytometry, 2 h; series mostly up to 20.6 µM;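 active = compounds whose dose series gives a full or clear partial fitted curve of increased nuclear translocation; inconclusive = weak partial curve or effect only at the top dose; inactive = no dose-dependent translocation response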
Potency is the fitted concentration of half-maximal effect.

Chain of Glucocorticoid receptor (Homo sapiens) (P04150 whole entry, looked up): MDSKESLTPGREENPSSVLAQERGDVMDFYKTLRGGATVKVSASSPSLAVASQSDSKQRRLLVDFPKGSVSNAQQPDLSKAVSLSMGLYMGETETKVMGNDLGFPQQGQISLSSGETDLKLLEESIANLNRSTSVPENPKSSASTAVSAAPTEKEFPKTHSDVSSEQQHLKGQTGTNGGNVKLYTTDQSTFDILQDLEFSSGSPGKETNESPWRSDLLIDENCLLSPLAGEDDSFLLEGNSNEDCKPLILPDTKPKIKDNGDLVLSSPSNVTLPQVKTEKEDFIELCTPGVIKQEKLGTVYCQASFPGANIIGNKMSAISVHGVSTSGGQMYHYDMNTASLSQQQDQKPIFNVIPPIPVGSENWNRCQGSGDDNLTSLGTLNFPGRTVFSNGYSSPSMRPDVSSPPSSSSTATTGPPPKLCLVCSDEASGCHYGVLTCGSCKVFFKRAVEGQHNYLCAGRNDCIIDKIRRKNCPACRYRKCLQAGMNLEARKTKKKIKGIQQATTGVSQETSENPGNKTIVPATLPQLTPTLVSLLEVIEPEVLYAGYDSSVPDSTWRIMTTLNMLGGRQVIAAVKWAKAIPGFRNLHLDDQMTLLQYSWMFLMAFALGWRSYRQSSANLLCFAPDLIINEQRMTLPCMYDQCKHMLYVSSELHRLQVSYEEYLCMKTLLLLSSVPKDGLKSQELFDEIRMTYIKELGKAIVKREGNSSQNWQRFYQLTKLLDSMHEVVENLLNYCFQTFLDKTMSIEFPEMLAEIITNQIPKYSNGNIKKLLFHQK

Potency, inactive:
CN(C)C=C1C(=O)c2ccccc2C1=O > 20.6 µM, C=CCN(C)CCCNC(=O)/C=N/O > 20.6 µM, CC(=O)c1c(C(C)=O)c(C)n(NC(=O)c2ccncc2)c1C > 20.6 µM, COc1ccc(C(=O)c2oc3nc(C)cc(C)c3c2N)cc1 > 20.6 µM, COC(=O)c1ccc(Cn2nnc3c(sc4nc(N5CCOCC5)c5c(c43)CCCC5)c2=O)o1 > 20.6 µM, COc1ccc(-c2nn3c(-c4ccccn4)nnc3s2)cc1OC > 20.6 µM, COC(=O)c1cc(OC)c(OC)cc1N > 20.6 µM, COc1ccc2c(c1)n([O-])c1c([n+]2=O)CCC1 > 20.6 µM, CN(C)C(=O)COn1c(SCC(=O)N(C)C)nc2ccccc2c1=O > 20.6 µM, CCNC(=O)N(C)c1nncnc1C(=O)NC > 20.6 µM, Cc1cc2c(c(=O)n1CC1CCCO1)C(c1ccc3c(c1)OCO3)C(C#N)=C(N)O2 (centres undefined) > 20.6 µM, c1cc(-c2nnc3sc(C4CCCCC4)nn23)ccn1 > 20.6 µM, Cc1c(=O)n(OCc2c(F)cccc2F)c2ccccc2[n+]1[O-] > 20.6 µM, Cc1ccccc1COc1ccc(/C(O)=C2/C(=O)C(=O)N(CCCn3ccnc3)C2c2ccco2)cc1 (centres undefined) > 20.6 µM, CC(C)OC(=O)C(CC(=O)O)NCc1ccccc1 (centres undefined) > 20.6 µM, O=C(Nc1ccc(Cl)cn1)C1CCCN1S(=O)(=O)c1ccccc1 (centres undefined) > 20.6 µM, CCOC(=O)c1c(C)cccc1OCC(N)=O > 20.6 µM, COC(=O)c1ccc(C2/C(=C(/O)c3ccc(OC)cc3)C(=O)C(=O)N2c2cc(C)on2)cc1 (centres undefined) > 20.6 µM, CC1(C)CC(=O)C(C2=NC(C)(C)Cc3ccccc32)=C(O)C1 > 20.6 µM, COC(=O)CSc1nc(C)c(Oc2ccccc2)c(=O)[nH]1 > 20.6 µM, C=C(C)Cn1c(-c2ccc(OC)cc2)nc2ccccc21 > 20.6 µM, C=CCN=C(NC#N)SCCc1ccccc1 > 20.6 µM, CCOC(=O)c1ccc(CC2S/C(=C(\C#N)C(C)=O)NC2=O)cc1 (centres undefined) > 20.6 µM, CC(C)OCCCNc1ncnc2c1cnn2-c1ccccc1 > 20.6 µM, CCSc1nnc(NC(NC(=O)c2ccco2)(C(F)(F)F)C(F)(F)F)s1 > 20.6 µM, CC(C)CN1C(=O)c2ccc(C(=O)Nc3ccccn3)cc2C1=O > 20.6 µM, CCCCOc1ccc(C)cc1CN(CCO)CCO > 20.6 µM, Cc1cc(C)n(CC2CC(=O)N(c3cc(Cl)cc(Cl)c3)C2=O)n1 (centres undefined) > 20.6 µM, Clc1cccc(-c2nn3c(-c4cccc(Cl)c4)nnc3s2)c1 > 20.6 µM, C(=N\n1cnnc1)/c1cccnc1 > 20.6 µM, COc1ccc(C2CC(c3ccc(C)cc3)Nc3nc(N)nn32)cc1 (centres undefined) > 20.6 µM, COc1ccc(/C(O)=C2/C(=O)C(=O)N(CCCN(C)C)C2c2ccco2)cc1Cl (centres undefined) > 20.6 µM, CCOC(=O)c1[nH]c2cc3c(cc2c1NC(=O)CN1CCC(C)CC1)OCO3 > 20.6 µM, O=C1C=C(O)CC(c2cccs2)C1 (centres undefined) > 20.6 µM, Cc1ccc2cc(CNC(C)(C)C)c(=O)[nH]c2c1 > 20.6 µM, Cc1onc(-c2ccccc2Cl)c1C(=O)N1CCN(c2nc3ccccc3s2)CC1 > 20.6 µM, Cc1cc(C)n(C(=O)CNC(=O)C2COc3ccccc3O2)n1 (centres undefined) > 20.6 µM, COC(=O)/C=c1/s/c(=C(/C#N)C(=O)N2CCCCC2)n(-c2ccccc2)c1=O > 20.6 µM, O=C(O)CC(C(=O)OCCOc1ccccc1)N1CCOCC1 (centres undefined) > 20.6 µM

— PubChem BioAssay (NCATS)
